Shown are actives, neighbours in structure and some others; about 3.5% of the full set was active somewhere.
mHTT CaM bind = mutant huntingtin-calmodulin interaction inhibitors – biochemical, AlphaScreen, primary screen | P42858 | AlphaScreen His-mHTT/GST-CaM binding, luminescence | inhibition, % at 15 µM | hit rate 3.6% among 190,000 | AID 1671202, 2021;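 further: 0% = both proteins with DMSO and 100% = one protein alone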
Pf apPOL inh = Pf-apPOL inhibitors, biochemical, fluorescence; AID 1794808, 2022; hit rate 0.25% among 210,000; inhibition, % at 10 µM; Recombinant Pf-apPOL, molecular beacon fluorescence, 1.5 h; Plasmodium falciparum apicoplast DNA polymerase (apPOL)
* = called active by the depositor; i = inactive; / = no result given. No stated cut-off is given here; in the data, active means inhibition above about 50%; inactive means the rest.

SMILES | mHTT CaM bind | Pf apPOL inh
Cc1ccc(NC(=O)c2ccc(N3CCCC3)c([N+](=O)[O-])c2)cc1 | 34 | -4
COc1cccc(-c2noc(C3CCCN3C(=O)Nc3cc(Cl)ccc3OC)n2)c1 (stereo not drawn) | -12 | -2
COc1ccc(CN2CCc3nc(Nc4ccccc4OC)ncc3C2)c(OC)c1 | 44 | -1
COc1ccccc1/C=C1\SC(=O)N(Cc2ccc(F)cc2)C1=O | -3 | -6
COc1ccc(OC)c(C=C2Oc3cc(C)cc(O)c3C2=O)c1 | 4 | 3
COc1ccc(CC(=O)N(Cc2cccs2)Cc2cccn2C)cc1OC | 12 | -9
Cc1ccccc1C1C(C#N)=C(N)OC2=C1C(=O)CCC2 (stereo not drawn) | -8 | -1
O=C(C1CCN(c2ccc(F)c(Cl)c2)C1=O)N1CCN(Cc2ccccc2)CC1 (stereo not drawn) | 26 | -6
O=C(c1ccc([N+](=O)[O-])o1)N1CCN(c2ccc(F)cc2)CC1 | -1 | -2
CC(C)NC(=O)c1ccc(OCC2CCCN2C(=O)c2ccc(Br)cc2)cc1 (stereo not drawn) | 5 | -2
CC(C)n1c(=O)c2c(ncn2Cc2ccc(F)cc2F)n(-c2ccc(F)cc2)c1=O | 5 | -4
Cc1ccc(C2=NN(C(=O)CN3CCOCC3)C(c3cc(C)ccc3C)C2)c(C)c1 (stereo not drawn) | 65* | -2
Cc1ccc(/C=C2\N=C(c3cccc(F)c3)OC2=O)cc1 | 6 | 63*
Cc1cc(C)c2c(=O)[nH]c(SCC(=O)c3ccc(O)c(O)c3)nc2n1 | 6 | -4
CCOc1cc(/C=C2\Sc3ccccc3C2=O)cc(I)c1O | 71* | -6
COc1cccc(Nc2c(C(=O)N3CCCCC3C)cnc3nc(C)ccc23)c1 (stereo not drawn) | 1 | -4
COC(=O)C(C)Oc1ccc2c(c1)OC(=Cc1ccc(OC)c(OC)c1)C2=O (stereo not drawn) | 9 | -3
Cc1cccc(-n2cc(C3CCN(C(=O)NCc4ccccc4)CC3)cn2)c1 | -5 | -4
CCc1cc(-c2[nH]ncc2-c2ccc([N+](=O)[O-])cc2)c(O)cc1OC | 95* | 6
COc1ccc(-c2oc(N=CN3CCCCCC3)c(C#N)c2-c2ccc(OC)cc2)cc1 | 20 | 3
CCOc1cc(/C=C2\C(=O)ON=C2C)cc(Cl)c1OCc1ccccc1F | 96* | -1
CCCCC(=O)N1CCc2c(c(C(=O)NCc3cccc(C)c3)nn2C)C1 | 59* | 2
O=C(CC1(O)C(=O)N(Cc2ccccc2)c2ccccc21)c1ccc(Br)s1 (stereo not drawn) | 52* | -9
COC(=O)[C@H](C(C)C)N(CCCc1cn(Cc2ccc(C)cc2)nn1)S(=O)(=O)c1ccccc1Br | 93* | -1
O=C(c1cccs1)N1CCCC(c2ccnc(Nc3ccccc3)n2)C1 (stereo not drawn) | 61* | 0
SMILES | mHTT CaM bind | Pf apPOL inh
Cc1ccc(NC(=O)c2ccc(NCCN)c([N+](=O)[O-])c2)cc1Cl | 54* | 0
CC1=Nc2ccccc2C1=Cc1c(O)n(-c2ccc(C)cc2)c(=O)[nH]c1=O | 12 | -44
CCN(C)c1ccc(/C=C2/C(=O)N(c3ccc(C)c(C)c3)N=C2C)cc1 | 58* | 0
Cc1ccccc1Nc1nccc(C2CCCN(C(=O)c3ccco3)C2)n1 (stereo not drawn) | 21 | -4
CC(CC(=O)O)n1ccnc1 (stereo not drawn) | -2 | /
CC(C)c1cc(C2CCCN2C(=O)C2CC2)no1 (stereo not drawn) | -1 | 2
CC(C)Sc1cccc(-c2nnc(NC(=O)c3cc(-c4ccco4)on3)o2)c1 | 37 | -48
CC(C)(C)C(=O)Nc1sc2c(c1C(=O)Nc1ccccn1)CCCC2 | -6 | -8
O=C(CNC(=O)c1ccc(Cl)c(Cl)c1)Nc1ccccc1F | -5 | -7
Cc1ccc(C(N)=NO)cc1F | / | 6
COc1cccc(C2CC(c3ccc(Cl)cc3Cl)Nc3nc(N)nn32)c1 (stereo not drawn) | 52* | 2
Cc1ccc(C2=C/C(=C\c3ccccc3C)C(=O)O2)cc1 | -37 | 0
N/C(=N\OS(=O)(=O)c1ccccc1)c1ccccn1 | i | 1
COCOCCn1cc(CN2CCS(=O)(=O)N(Cc3ccc(-c4ccc(F)nc4)cc3)C(C(C)C)C2=O)nn1 (stereo not drawn) | -8 | -4
COc1cccc2c1NC(c1ccc(F)cc1)C1CC=CC21 (stereo not drawn) | 79* | -2
Cc1ccc(C(=O)Nc2ccc(NC(=O)c3ccco3)cc2)cc1C | -2 | -7
OC(COCC12CC3CC(CC(C3)C1)C2)CN1CCCC1 (stereo not drawn) | 11 | -2
CCCSc1nnc2c(n1)OC(/C=C/c1ccco1)Nc1ccccc1-2 (stereo not drawn) | 54* | 2
COc1ccc(NC(=O)CCOc2ccccc2)c(OC)c1 | 2 | -138
COc1ccc(OC)c(CN2CCc3nc(Nc4cc(OC)ccc4OC)ncc3C2)c1 | 21 | 0
COc1ccccc1C(=O)N/C(=C/c1ccc2c(c1)OCO2)C(=O)NCCCCCC(=O)O | 0 | -3
C(=C1c2ccccc2-c2ccccc21)c1ccccn1 | -142 | -4
COc1cc(/C=C(\C#N)c2nc3ccc(C)cc3[nH]2)ccc1OCC#N | 70* | -4
CC(O)c1cc2c(cc1[N+](=O)[O-])OCCO2 (stereo not drawn) | 0 | -18
O=C(c1ccccc1)N1CCN(Cc2cc(Br)ccc2O)CC1 | 14 | -2
SMILES | mHTT CaM bind | Pf apPOL inh
COc1cc(C(=O)Nc2ccc(-n3nncc3-c3ccccc3)cc2)cc(OC)c1OC | 46 | -3
COc1ccc(C)cc1NC(=O)CCC1CCN(c2cc(NC3CC3)ncn2)CC1 | 39 | -3
O=C(Nc1ccc2c(c1)CC(C(=O)NC1CCCCCC1)CO2)c1cccs1 (stereo not drawn) | -4 | -1
Cc1cc(=O)[nH]c(N=C(N)Nc2ccccc2)n1 | 0 | -6
Cc1ccc(NC(=O)N2CCCC2c2c(C)noc2C)cc1F (stereo not drawn) | -6 | 1
O=C(Nc1c2c(nn1-c1cccc(Cl)c1)CSC2)c1cccc(Cl)c1 | -1 | -6
COc1ccc(C=C2Oc3c(ccc4c3CN(Cc3ccncc3)CO4)C2=O)cc1 | 58* | -22
Cc1ccc2nc(-c3ccc(N=Cc4ccccc4O)cc3)sc2c1 | / | -1
CC(C)(C)N=C1Nc2ccccc2CNC12CCN(C(=O)Cc1ccccc1F)C2 (stereo not drawn) | 53* | -10
CCCNC(=O)C1CC(=O)N(CCc2c[nH]c3ccc(Cl)cc23)C1 (stereo not drawn) | 28 | 0
O=C(Nc1nc(-c2ccccn2)cs1)c1cc2cc([N+](=O)[O-])ccc2s1 | 23 | -28
CN=C1NC(=O)C(CC(=O)Nc2ccccc2C)S1 (stereo not drawn) | 3 | 2
CC(=O)N(C1=C(NC2CCCCC2)C(=O)c2ccccc2C1=O)c1ccc(F)c(F)c1 | 48 | -6
Cc1cccc(N2CCN(C(=O)c3ccc4c(c3)NC(=O)c3ccccc3S4)CC2C)c1 (stereo not drawn) | 100* | -10
CCOc1ccc(S(=O)(=O)NC(=O)c2ccccc2)cc1 | -14 | 0
COc1ccccc1N1COc2cc(C)c(Cl)c(C)c2C1 | 100* | -1
CCC(CC)C(=O)N1CCc2c(c(C(=O)NCc3cccc(C)c3)nn2C)C1 | 21 | -2

Screens as filed in PubChem BioAssay.
